This passage reports inhibition results from PubChem BioAssay AID504690 (Sanford-Burnham Center for Chemical Genomics, 2011).

Screen size: about 350,000 compounds; about 2,700 (0.77%) were called active.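 Rule for the calls: active = inhibition reaching at least a set limit at 20 µM in the primary screen (cut at about 59% in these data); inactive = the rest.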 What follows is part of a selection rich in actives, with near analogues and random picks from the rest.

The experiment has as its system glucose-6-phosphate dehydrogenase-6-phosphogluconolactonase (Plasmodium falciparum 3D7). In words: PfG6PD enzyme inhibitors, primary screen, biochemical, fluorescence intensity, uHTS (AID 504690).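 Note: 0% = DMSO wells with substrate and 100% = DMSO wells lacking glucose-6-phosphate.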 Conditions: PfGluPho enzyme, NADPH resazurin-diaphorase fluorescence; at 20 µM; hits give high values.
Take `Cc1ccc(S(=O)(=O)N2CCCCC2)cc1NC(=O)[C@@H]1CCCN1C(=O)c1cccs1`: the inhibition was -10% (inactive). `CC(=O)Nc1ccc2c3c(ccc([N+](=O)[O-])c13)CC2`: the inhibition was 1.79% (inactive). In the case of `C/C(CC(=O)NC(C)c1ccccc1)=N\NC(N)=S` (stereo unspecified), the inhibition was 6.14% (inactive). As for `CC1(C)C=C2[C@H]3CC[C@@H]4[C@@]5(C)CCC(=O)C(C)(C)[C@@H]5CC[C@@]4(C)[C@]3(C)CC[C@@]2(C(=O)O)CC1`, the inhibition was -28.4% (inactive).

On to `CC(C)C[C@H](NC(=O)N1CCn2c1nc1ccccc12)C(=O)NC1CC1`, for which the inhibition is -6.34% (inactive). Turning to `O=C(c1ccc(Br)o1)N(c1ccccn1)C1CCCCC1`, the inhibition is -15.9% (inactive). With `CCOC(=O)N1CCC(NC(=O)c2ccc3nc(N4CCOCC4)sc3c2)CC1`, the inhibition is -2.75% (inactive). For `COC(=O)C(C(=O)Nc1cccc(Cl)c1C)C1CCCC1` (stereo unspecified), the inhibition is 5.12% (inactive).

As for `CCN(C(=O)COC(=O)CCC(=O)c1cccs1)C1CCCCC1`, the inhibition was -5.84% (inactive).

With `COc1cccc(N2CCN(c3ccc4nnc(CCC(=O)N5CCN(C)CC5)n4n3)CC2)c1`, the inhibition is 6.62% (inactive).

With `CC12CCCCC1=CC(=O)CC2` (stereo unspecified), the inhibition is 10.3% (inactive). For `Cc1ccc(OCC(=O)Nc2ccccc2Sc2ccc(Cl)cc2)c([N+](=O)[O-])n1`, the inhibition is 99.2% (active). Turning to `CC(C)Oc1ccc(C(=O)NC(C)(C)CO)cc1`, the inhibition was -5.29% (inactive). Take `CCc1c(C)sc(NC(=O)c2cccs2)c1C(N)=O`: the inhibition is 71% (active). In the case of `O=C(CCS(=O)(=O)c1cccc2nonc12)NCCc1ccccc1Cl`, the inhibition was 0.62% (inactive).

For the molecule `CN(CCc1cnn(C)c1)Cc1cn(C)nc1-c1ccccc1F`, the inhibition was -8.15% (inactive). The same measure for `Cc1coc2c(O)cc3c(c12)OC1(N2CCCCC2)C(=O)NCCCC31` (stereo unspecified): 101% (active); for `OCC[C@H]1C[C@H](O)[C@@H](O)[C@]2(Cc3ccccc3CO2)O1`: 0.59% (inactive); for `Cc1ccc(C(=O)OCC(=O)Nc2ccc(Cl)cn2)cc1S(=O)(=O)N1CCOCC1`: -1.58% (inactive). Regarding `CCC[C@H]1CCCC/C=C\CCCC(=O)OCCN1C(=O)OC(C)(C)C`, the inhibition was -3.27% (inactive). The same measure for `CCn1nc(NC(=O)c2ccco2)c2cc3ccc(C)cc3nc21`: 6.85% (inactive); for `N#Cc1ccccc1-n1c(N)c(C(=O)N2CCCC2)sc1=S`: 60% (active); for `CCOC(=O)C(NC(=O)CC(C)C)(Nc1sc2c(c1C(N)=O)CCCC2)C(F)(F)F` (stereo unspecified): -8.45% (inactive). Regarding `Cc1cc(Nc2ccc(Cl)cc2)nc(N2CCOCC2)n1`, the inhibition is 74.6% (active).

Consider `CCC(C)NCCOCCOc1ccc(Br)cc1C` (stereo unspecified), for which the inhibition was -3.69% (inactive). Turning to `O=C(CN1CCN(c2ccc(O)cc2)CC1)Nc1ccc(-c2ccccc2)cc1`, the inhibition was 69% (active).
